This is an account of results in ChEMBL document CHEMBL3988442, “University of Dundee, Small-Polar-MMV Screening Library” (2021).

Parameters in all cases: scale not given: direction of the effect not stated beside the values
The target in assay [1] is Protein translocase subunit SecA (Escherichia coli (strain K12)) (UniProt P10408). The assay is described as follows: Assay to Identify E. coli SecA ATPase Inhibitors. Particulars: 30 µM. The class given is functional.
The target of assay [2] is T1, Ubiquitin-activating enzyme e1, putative (Leishmania donovani (strain BPK282A1)) (UniProt E9BSI1).
T1 sequence (whole entry): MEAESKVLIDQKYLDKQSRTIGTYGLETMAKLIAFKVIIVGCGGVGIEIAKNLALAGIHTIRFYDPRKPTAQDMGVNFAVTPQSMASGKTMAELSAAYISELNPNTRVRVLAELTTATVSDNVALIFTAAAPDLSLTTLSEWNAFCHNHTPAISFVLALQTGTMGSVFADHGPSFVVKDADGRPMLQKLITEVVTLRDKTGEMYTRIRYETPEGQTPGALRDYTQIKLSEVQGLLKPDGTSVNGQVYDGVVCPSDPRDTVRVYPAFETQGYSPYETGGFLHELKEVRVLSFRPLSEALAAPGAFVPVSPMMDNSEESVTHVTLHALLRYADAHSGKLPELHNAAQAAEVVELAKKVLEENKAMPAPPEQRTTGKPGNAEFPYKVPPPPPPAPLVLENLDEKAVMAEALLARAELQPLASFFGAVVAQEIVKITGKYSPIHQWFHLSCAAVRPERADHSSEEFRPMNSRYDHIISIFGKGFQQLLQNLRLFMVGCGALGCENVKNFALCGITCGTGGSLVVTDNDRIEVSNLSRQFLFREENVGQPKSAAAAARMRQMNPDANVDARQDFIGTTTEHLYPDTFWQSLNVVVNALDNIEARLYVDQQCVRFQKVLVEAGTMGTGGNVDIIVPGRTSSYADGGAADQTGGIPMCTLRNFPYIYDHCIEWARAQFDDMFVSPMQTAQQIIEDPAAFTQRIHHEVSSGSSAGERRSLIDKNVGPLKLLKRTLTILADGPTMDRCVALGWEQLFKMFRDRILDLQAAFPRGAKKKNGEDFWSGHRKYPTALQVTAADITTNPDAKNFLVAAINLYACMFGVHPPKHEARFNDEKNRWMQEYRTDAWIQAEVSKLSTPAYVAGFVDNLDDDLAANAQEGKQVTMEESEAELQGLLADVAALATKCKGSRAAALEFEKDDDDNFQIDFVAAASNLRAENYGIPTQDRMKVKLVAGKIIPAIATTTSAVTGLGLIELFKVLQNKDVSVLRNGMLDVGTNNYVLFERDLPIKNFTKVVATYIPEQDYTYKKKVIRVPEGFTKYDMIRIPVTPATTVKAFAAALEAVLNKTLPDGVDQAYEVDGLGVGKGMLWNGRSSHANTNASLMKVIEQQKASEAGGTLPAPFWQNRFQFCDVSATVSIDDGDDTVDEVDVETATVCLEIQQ
The assay is described as follows: Leishmania donovani Ubiquitin Activating Enzyme (LdE1). The class given is functional. Particulars: 30 µM.

Assay [3] concerns the target AMP-activated protein kinase, AMPK (Homo sapiens) (UniProt P54646+O43741+P54619+Q9UGJ0+Q9Y478+Q13131+Q9UGI9). The assay is described as follows: AMP-dependent Kinase enzyme assay. An in vitro enzyme assay that detects ADP turnover that is directly proportional to AMPK activity. This uses naive AMPK that is activated during the assay with MK-8722. The conditions noted are these: 30 µM. The format is functional.

In assay [4] the target is Sialic acid-binding Ig-like lectin 9 (Homo sapiens) (UniProt Q9Y336). In words: Hs-Siglec9 ALPHAscreen SOP 20170721. Particulars: 10 µM. On the technique in general: Alpha assays give light when donor and acceptor beads are brought close together.
Sequence of Sialic acid-binding Ig-like lectin 9 (Homo sapiens) (Q9Y336 whole entry): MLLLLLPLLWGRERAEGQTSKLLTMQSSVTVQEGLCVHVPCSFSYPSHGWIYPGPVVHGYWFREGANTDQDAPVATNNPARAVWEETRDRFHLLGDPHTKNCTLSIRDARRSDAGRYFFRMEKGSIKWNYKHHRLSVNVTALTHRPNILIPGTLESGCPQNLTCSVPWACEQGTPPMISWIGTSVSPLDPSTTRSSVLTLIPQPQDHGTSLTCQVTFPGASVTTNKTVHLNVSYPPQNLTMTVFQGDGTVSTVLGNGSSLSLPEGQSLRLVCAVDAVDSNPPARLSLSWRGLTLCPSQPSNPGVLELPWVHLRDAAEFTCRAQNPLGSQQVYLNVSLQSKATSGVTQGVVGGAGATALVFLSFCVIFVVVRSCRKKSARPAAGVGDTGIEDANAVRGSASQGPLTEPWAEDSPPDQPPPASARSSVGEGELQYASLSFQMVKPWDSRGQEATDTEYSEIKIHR
In another assay the test system is Trypanosoma cruzi. In words: Trypanosoma cruzi phosphomannomutase and mannose-1-phosphate guanylyltransferase assay. The class given is functional. The conditions noted are these: 10 µM.
For assay [5], the target named is T2, Arginase-2, mitochondrial (Homo sapiens) (UniProt P78540).
T2 sequence (whole entry): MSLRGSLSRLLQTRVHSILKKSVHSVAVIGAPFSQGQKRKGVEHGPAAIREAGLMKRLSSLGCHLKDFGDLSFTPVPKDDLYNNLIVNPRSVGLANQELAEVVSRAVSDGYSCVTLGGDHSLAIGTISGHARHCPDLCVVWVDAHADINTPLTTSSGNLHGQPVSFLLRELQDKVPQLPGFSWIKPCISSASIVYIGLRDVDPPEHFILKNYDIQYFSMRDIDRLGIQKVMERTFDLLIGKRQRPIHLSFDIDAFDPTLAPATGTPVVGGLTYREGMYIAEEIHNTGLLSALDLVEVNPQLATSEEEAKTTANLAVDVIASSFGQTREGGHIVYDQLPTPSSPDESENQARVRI
The assay is described as follows: in vitro enzyme assay to detect the production of urea directly proportional to the activity of Arginase II. Further: in the data most compounds retested in dose-response had high values. The format is functional. The conditions noted are these: 33.3 µM.

Assay [6] concerns the target T3, Proteasome subunit beta (Trypanosoma cruzi) (UniProt O96673).
T3 sequence (whole entry): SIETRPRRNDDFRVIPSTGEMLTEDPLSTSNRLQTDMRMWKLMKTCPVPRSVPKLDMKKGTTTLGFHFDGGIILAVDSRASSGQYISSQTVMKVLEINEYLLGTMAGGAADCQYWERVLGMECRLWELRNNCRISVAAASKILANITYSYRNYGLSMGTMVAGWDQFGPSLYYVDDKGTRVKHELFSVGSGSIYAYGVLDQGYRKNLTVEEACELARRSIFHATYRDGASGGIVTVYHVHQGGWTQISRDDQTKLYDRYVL
In words: Trypanosoma cruzi proteasome chymotrypsin-like activity (TcProtChymo) assay. Further: in the data most compounds retested in dose-response had high values. The format is functional. Particulars: 9.37 µM.

For another assay, the species on record is Homo sapiens. The assay is described as follows: To identify inhibition of the IFN signalling (Jak-Stat) pathway via expression of an eGFP reporter gene under the control of an IFN-stimulated response element (ISRE) containing MxA promoter. The class given is functional. Particulars: 30 µM.
Assay [7] concerns the target T4, Tyrosyl-tRNA synthetase, putative (Trypanosoma cruzi (strain CL Brener)) (UniProt Q4DSP6).
T4 sequence (whole entry): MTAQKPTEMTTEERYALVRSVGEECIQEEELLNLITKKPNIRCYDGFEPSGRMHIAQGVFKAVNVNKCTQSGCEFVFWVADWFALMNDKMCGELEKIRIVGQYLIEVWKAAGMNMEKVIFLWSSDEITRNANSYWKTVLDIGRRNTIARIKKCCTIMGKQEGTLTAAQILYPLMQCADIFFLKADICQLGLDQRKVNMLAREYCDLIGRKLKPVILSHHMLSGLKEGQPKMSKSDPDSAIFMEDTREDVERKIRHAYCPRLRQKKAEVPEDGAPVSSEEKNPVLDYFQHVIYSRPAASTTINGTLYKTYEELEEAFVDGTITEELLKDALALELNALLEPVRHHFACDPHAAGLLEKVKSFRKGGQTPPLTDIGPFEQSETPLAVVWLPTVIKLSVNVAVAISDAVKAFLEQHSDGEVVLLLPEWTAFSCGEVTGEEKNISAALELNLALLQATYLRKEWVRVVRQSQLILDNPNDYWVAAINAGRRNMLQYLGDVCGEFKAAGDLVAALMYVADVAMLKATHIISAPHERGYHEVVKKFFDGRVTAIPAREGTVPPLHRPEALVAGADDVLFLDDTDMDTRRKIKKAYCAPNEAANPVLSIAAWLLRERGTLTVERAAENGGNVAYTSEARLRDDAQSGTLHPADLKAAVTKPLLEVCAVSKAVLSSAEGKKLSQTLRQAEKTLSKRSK
In words: Trypanosoma cruzi tyrosyl tRNA synthetase (TcYRS) _High Tyrosine SOP. Further: in the data most compounds retested in dose-response had high values. The format is functional. Particulars: 30 µM.

The target of assay [8] is T4, Tyrosyl-tRNA synthetase, putative (Trypanosoma cruzi (strain CL Brener)). In words: Trypanosoma cruzi tyrosyl tRNA synthetase (TcYRS) SOP. The class given is functional. Particulars: 30 µM.
For assay [9], the target named is Chromo domain-containing protein 1 (Saccharomyces cerevisiae (strain ATCC 204508 / S288c) (Baker's yeast)) (UniProt P32657). In words: ScCHD-1 Enzyme Inhibition Assay. Further: in the data most compounds retested in dose-response had high values. The format is functional. The conditions noted are these: 30 µM.
Sequence of Chromo domain-containing protein 1 (Saccharomyces cerevisiae (strain ATCC 204508 / S288c) (Baker's yeast)) (P32657 whole entry, the tested form may be a part): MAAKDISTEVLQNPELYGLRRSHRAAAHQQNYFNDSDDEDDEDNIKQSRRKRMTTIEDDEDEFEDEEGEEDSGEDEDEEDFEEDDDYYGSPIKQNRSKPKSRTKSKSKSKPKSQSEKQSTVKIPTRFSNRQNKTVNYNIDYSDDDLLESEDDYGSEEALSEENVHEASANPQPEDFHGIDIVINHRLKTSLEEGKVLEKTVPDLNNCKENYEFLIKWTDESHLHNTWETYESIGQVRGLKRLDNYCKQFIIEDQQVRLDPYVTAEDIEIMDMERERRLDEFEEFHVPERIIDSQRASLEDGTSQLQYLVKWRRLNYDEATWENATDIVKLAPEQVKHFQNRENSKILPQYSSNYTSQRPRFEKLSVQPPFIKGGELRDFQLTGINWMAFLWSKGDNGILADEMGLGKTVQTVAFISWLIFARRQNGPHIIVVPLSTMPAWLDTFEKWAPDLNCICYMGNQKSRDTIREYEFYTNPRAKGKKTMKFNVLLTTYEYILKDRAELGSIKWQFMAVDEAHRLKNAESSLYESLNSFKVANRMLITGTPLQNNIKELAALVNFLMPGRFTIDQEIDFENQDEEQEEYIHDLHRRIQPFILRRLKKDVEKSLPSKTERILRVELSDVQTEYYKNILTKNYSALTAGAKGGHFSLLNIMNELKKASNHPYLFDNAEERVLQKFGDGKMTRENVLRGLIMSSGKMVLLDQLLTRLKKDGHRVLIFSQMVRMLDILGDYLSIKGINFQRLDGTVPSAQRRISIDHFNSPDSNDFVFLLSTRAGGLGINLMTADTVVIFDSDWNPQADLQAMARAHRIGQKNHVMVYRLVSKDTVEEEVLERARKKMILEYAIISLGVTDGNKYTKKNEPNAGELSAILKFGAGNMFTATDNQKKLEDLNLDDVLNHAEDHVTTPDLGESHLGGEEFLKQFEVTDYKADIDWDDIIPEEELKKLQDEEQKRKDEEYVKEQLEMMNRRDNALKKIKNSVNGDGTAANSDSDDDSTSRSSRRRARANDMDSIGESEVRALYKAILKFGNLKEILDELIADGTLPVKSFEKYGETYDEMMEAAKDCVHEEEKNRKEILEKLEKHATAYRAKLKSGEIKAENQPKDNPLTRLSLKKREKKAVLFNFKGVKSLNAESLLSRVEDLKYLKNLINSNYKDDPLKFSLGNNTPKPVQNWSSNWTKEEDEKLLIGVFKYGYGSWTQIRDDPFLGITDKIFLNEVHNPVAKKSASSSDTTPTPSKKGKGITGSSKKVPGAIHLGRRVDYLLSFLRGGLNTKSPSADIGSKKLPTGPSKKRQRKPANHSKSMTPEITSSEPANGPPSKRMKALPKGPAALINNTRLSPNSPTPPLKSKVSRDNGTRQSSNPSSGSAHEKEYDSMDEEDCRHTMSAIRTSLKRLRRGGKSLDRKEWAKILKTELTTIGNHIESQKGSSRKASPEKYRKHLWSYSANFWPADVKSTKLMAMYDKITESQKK

For some assays here: Results with a measured potency or affinity are listed apart.

Sequence of Protein translocase subunit SecA (Escherichia coli (strain K12)) (P10408 whole entry): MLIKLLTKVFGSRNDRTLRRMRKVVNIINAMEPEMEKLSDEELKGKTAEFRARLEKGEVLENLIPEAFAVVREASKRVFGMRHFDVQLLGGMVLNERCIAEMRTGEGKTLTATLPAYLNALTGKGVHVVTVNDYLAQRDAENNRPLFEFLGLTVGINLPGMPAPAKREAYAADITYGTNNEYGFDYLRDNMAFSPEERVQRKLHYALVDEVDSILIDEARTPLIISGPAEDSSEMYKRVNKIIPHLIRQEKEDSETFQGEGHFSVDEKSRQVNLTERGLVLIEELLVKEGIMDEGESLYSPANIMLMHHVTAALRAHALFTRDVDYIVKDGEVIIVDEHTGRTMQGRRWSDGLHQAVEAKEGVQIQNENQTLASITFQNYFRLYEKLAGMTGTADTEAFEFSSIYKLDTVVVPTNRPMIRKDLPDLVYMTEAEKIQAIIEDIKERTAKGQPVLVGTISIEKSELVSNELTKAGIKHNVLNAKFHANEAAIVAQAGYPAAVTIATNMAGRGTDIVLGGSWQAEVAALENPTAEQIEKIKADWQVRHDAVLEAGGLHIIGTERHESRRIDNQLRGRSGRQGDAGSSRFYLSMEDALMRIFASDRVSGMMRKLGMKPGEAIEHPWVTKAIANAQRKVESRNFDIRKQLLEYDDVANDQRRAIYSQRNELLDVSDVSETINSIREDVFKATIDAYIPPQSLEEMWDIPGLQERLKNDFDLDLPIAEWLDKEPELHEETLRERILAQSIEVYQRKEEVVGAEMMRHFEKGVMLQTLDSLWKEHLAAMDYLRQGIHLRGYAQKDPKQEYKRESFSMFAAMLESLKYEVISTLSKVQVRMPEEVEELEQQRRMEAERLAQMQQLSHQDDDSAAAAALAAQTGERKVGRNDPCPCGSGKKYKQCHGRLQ

Regarding `CCn1cc(CN2CCCN(C(=O)CCCn3cncn3)CC2)cn1`, the Percent Effect in assay [1] was -2.76%; in [2], 0%; in [3], 7.06%; in [4], 6.78%; in the assay with Trypanosoma cruzi, 5.43%; in assay [5], 1.42%. For the same compound, the Percent Effect in assay [6] was 5.91%; in the assay listed under Homo sapiens it was 17.2%; in assay [7], 4.85%; in [8], 14.6%; in [9], -6.03%.

With `CCn1cc(CN(C)S(=O)(=O)c2ccc(NC(C)=O)cc2)cn1`, the Percent Effect is 2.78% in assay [1]; 14.7% in [2]; 5.54% in assay [3]; -0.366% in assay [4]; -2.95% with Trypanosoma cruzi; -15% in assay [5]. For the same compound, the Percent Effect is 7.39% in assay [6]; 18% in the assay listed under Homo sapiens; 1.06% in assay [7]; 7.69% in assay [8]; -7.39% in assay [9].

In the case of `CNc1cc(N2CCCC2CNCc2c[nH]nc2C(C)(C)C)ncn1` (stereo not given), the Percent Effect in [1] is -3.59%; in assay [2], 0%; in assay [3], -14.4%; in assay [4], -4.25%; with Trypanosoma cruzi, -4.88%; in assay [5], -4.17%. Moreover, the Percent Effect in [6] was 6%; in the assay listed under Homo sapiens it was -0.674%; in assay [7] it was 5.94%; in assay [8], 6.1%; in [9], 0.0939%.

For the compound `O=C(NCC1CC1)Nc1cnc2cc(Cl)ccc2c1O`, the Percent Effect was -4.33% in assay [1]; 12.2% in assay [2]; 4.52% in assay [3]; -10.8% in [4]; -2.57% in the assay with Trypanosoma cruzi; -1.62% in [5]. Also, the Percent Effect in assay [6] was 8.89%; in the assay listed under Homo sapiens, 8.61%; in assay [7] it was -1.07%; in [8], -1.3%; in [9], -6.64%.

`CCNC(=O)c1ccoc1CN1c2ccccc2CC1C` (stereo not given): the Percent Effect in [1] was -3.54%; in assay [2] it was 2.74%; in assay [3], 7.91%; in [4], 9.27%; in the assay on Trypanosoma cruzi, -3.97%; in assay [5] it was 2.4%. The Percent Effect in assay [6] stood at 12.4%; in the assay listed under Homo sapiens it was 5.41%; in [7], 4.17%; in assay [8], 11.1%; in assay [9], 1.31%.

Turning to `CC(c1nc(C2CC2)no1)N1CCN(c2ccc(C#N)cn2)CC1` (stereo not given), the Percent Effect is 0.926% in assay [1]; 2.63% in [2]; 8.14% in assay [3]; 5.94% in assay [4]; -4.58% with Trypanosoma cruzi; -4.73% in assay [5]. Besides, the Percent Effect in assay [6] is 13.7%; in the assay filed under Homo sapiens it was 10.8%; in assay [7], 2.13%; in assay [8], 7.79%; in [9] it was -2.39%.

With `Cc1cccc(N2Cc3nc(=O)[nH]n3C2=O)c1`, the Percent Effect is 1.1% in [1]; 4% in assay [2]; 3.29% in assay [3]; -0.713% in assay [4]; -4.52% in the assay with Trypanosoma cruzi; -9.33% in assay [5]. Also, the Percent Effect is 19.6% in assay [6]; -0.119% in the assay listed under Homo sapiens; 5.29% in assay [7]; 5.13% in assay [8]; -4.23% in [9].

In the case of `Cc1cnn(CC2CCCN2C(=O)CCc2nc3ccccc3[nH]2)c1` (stereo not given), the Percent Effect in assay [1] is -4.12%; in assay [2] it was 7.59%; in assay [3] it was -2.81%; in assay [4], 11.1%; in the assay with Trypanosoma cruzi it was 4.82%; in [5], 0.38%. In addition, the Percent Effect in [6] is -3.69%; in the assay listed under Homo sapiens, -14.8%; in [7] it was 1.48%; in [8], 8.86%; in assay [9], -1.08%.

For the compound `OC(CN1CCN(Cc2nnc(C3CC3)o2)CC1)c1ccccc1` (stereo not given), the Percent Effect in assay [1] was -4.5%; in assay [2], 10.1%; in assay [3] it was -8.23%; in [4] it was 15.1%; with Trypanosoma cruzi it was -3.31%; in [5], 1.9%. Moreover, the Percent Effect in [6] is -3.19%; in the assay filed under Homo sapiens it was 17.6%; in [7], 2.46%; in assay [8] it was 13.9%; in assay [9] it was -2.36%.

With `Cc1ccc(CN(Cc2ccccn2)C2CC(C)(C)NC(C)(C)C2)s1`, the Percent Effect was -1.39% in assay [1]; -4.05% in assay [2]; 8.17% in [3]; 7.72% in assay [4]; -3.95% with Trypanosoma cruzi; -0.232% in [5]. The Percent Effect in [6] is 8.27%; in the assay listed under Homo sapiens, 5.16%; in assay [7], 4.3%; in [8], 3.9%; in assay [9], -9.63%.
